GC-A act: GC-A (human) enzyme activation. 370,000 tested, 0.14% active. HEK293 GC-A cells, cGMP TR-FRET, EC30 ANP; 0% at EC30 ANP, 100% saturating ANP. P16066. activation, % at 10 µM; in the data active = activation above about 40%
FAS-TE inh: FAS thioesterase (human) inhibition | P49327 | recombinant FAS-TE, OMFH fluorogenic substrate, fluorescence endpoint | inhibition, % at 15 µM | 360,000 tested, 0.67% active | AID 602261;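 active = compounds whose normalised, plate-corrected inhibition of enzyme fluorescence in the single-dose primary screen is 50% or more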
GC-B act: GC-B (human) receptor activation | P20594 | HEK293-GC-B cells, CNP EC30, cGMP TR-FRET; 0% at EC30 CNP, 100% saturating CNP | activation, % at 10 µM | 370,000 tested, 0.11% active;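 active = activation at 10 µM reaching about 35% in either raw or pattern-adjusted values, limit read from the data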
aDG glyco up: alpha-DG glycosylation activation; Pro5-aDG cells, alpha-DG glycosylation AlphaScreen (IIH6); 0% Pro5, 100% B10-LARGE cell signal; activation, % at 10 µM; 360,000 tested, 0.22% active;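 active = activation of at least 8% versus controls, or a plate z-score of at least 8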;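 note: Pro5 are CHO cells carrying HIG-tagged alpha-DG that lacks glycosylation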
FAS-TE inh conf: confirmation of human fatty acid synthase thioesterase inhibitors. AID 624325. 2,300 tested, 45% active. inhibition, % at 15 µM. shares compounds with FAS-TE inh. recombinant FAS-TE, OMFH fluorogenic substrate, fluorescence;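 active = compounds inhibiting the enzyme by at least 50% at 15 µM in any one of the replicates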
Large screens that a line does not name were inactive (follow-up assays come after a bar, where shown). Only some compounds are listed: those with a hit (about 1.1% of all), similar ones and a draw of the others.

CC1(C)Cc2c(C#N)c(SCC(=O)c3ccccc3)nc(N3CCOCC3)c2CO1	none
Cc1ccc2c(c1)[C@H]1[C@H](CO2)[C@H](c2ccccc2)[C@]2(C)C(=O)Nc3ccc(F)cc3C(=O)N12	FAS-TE inh 83 | FAS-TE inh conf inactive
Cc1ccc(NC(=S)N(Cc2cccs2)Cc2cc3cc(C)ccc3[nH]c2=O)cc1	FAS-TE inh 72 | FAS-TE inh conf inactive
Cc1ccc2c(c1)[C@H]1[C@H](CO2)[C@H](c2ccccc2)[C@]2(C)C(=O)Nc3cc(F)c(F)cc3C(=O)N12	FAS-TE inh 76 | FAS-TE inh conf inactive
Fc1ccc2[nH]c3c(N4CCN(c5ccccc5)CC4)ncnc3c2c1	none
CC[C@@H](C)[C@H](NC(=O)OC(C)(C)C)c1nnc(S(=O)(=O)Cc2cc(C)ccc2C)o1	FAS-TE inh 73.0 | FAS-TE inh conf 78.7
O=C(Cn1c(=O)c2c(ncn2Cc2ccccc2)n(Cc2ccccc2)c1=O)N1CCc2ccccc21	FAS-TE inh 66 | FAS-TE inh conf inactive
COc1ccc([C@H]2CC(=O)C=C(c3ccc(C)c([N+](=O)[O-])c3)C2)cc1	FAS-TE inh 76.4 | FAS-TE inh conf 80.7
CCNc1nc2c(c(=O)n(C)c(=O)n2C)n1Cc1ccc(Cl)cc1	none
Cc1cc(C)c2[nH]c(=O)c(CN(Cc3cccs3)C(=S)NCc3ccco3)cc2c1	FAS-TE inh 62 | FAS-TE inh conf inactive
C[C@@H]1COc2cccc(N3CCSCC3)c2S(=O)(=O)N1C	none (no result: FAS-TE inh, aDG glyco up)
Cc1cccc(COCC(CC(C)C)N2CCN(C(=O)c3ccc(C(C)(C)C)cc3)CCC2=O)c1 (stereo not drawn)	FAS-TE inh 59 | FAS-TE inh conf 56
Cc1ccc2c(c1)[C@H]1[C@H](CO2)[C@H](c2ccccc2)[C@]2(C)C(=O)N(Cc3ccc(F)cc3)CC(=O)N12	none
COc1cc(-c2ccc(Nc3ccccc3C(=O)O)c(OC)c2)ccc1Nc1ccccc1C(=O)O	FAS-TE inh 71 | FAS-TE inh conf 73
O=C(CSc1nnnn1C1CCCCC1)Nc1ccccc1F	none
COc1ccc(C(=O)NCCNc2ncc(C(F)(F)F)cc2Cl)cc1[N+](=O)[O-]	FAS-TE inh 53.0 | FAS-TE inh conf 47.2
Cc1coc(NC(=O)CSc2nc(-c3ccncc3)cc(C(F)(F)F)c2C#N)n1	FAS-TE inh 55 | FAS-TE inh conf 37
COc1ccc([C@H]2CC(=O)C=C(c3ccc4c(c3)OCCO4)C2)cc1	none
O=C(NCC1CCN(C(=O)C(=O)c2cc3ccccc3o2)CC1)c1ccncc1	none (no result: FAS-TE inh, aDG glyco up)
COc1cc(/C=C/c2ccc3cccc(O)c3n2)cc(OC)c1OC	none
COc1ccc2c(c1)[C@H]1[C@H](CO2)[C@H](c2ccccc2)[C@@]2(C)C(=O)N[C@H](C)C(=O)N12	none
CN(C)c1ncc(C2=C(Cl)C(=O)C(N3CCCC3)=C(Cl)C2=O)s1	none
Cc1ccc(-n2c(SC/C=C/c3ccccc3)nnc2-c2cccs2)cc1	none (no result: FAS-TE inh, aDG glyco up)
COc1ccc([C@H]2CC(=O)C=C(c3ccc(Cl)c(C(F)(F)F)c3)C2)cc1	FAS-TE inh 53.8 | FAS-TE inh conf inactive
CCOc1ccc(C(=O)COC(=O)c2cc([N+](=O)[O-])ccc2N2CCOCC2)cc1	FAS-TE inh 69 | FAS-TE inh conf 63
CCC(C)NC(=O)CSc1nc2c(sc(=S)n2Cc2ccco2)c(=O)n1-c1ccccc1 (stereo not drawn)	FAS-TE inh 50.7 | FAS-TE inh conf 52.7
Cc1ccccc1CS(=O)(=O)c1nnc([C@H](CC(C)C)NC(=O)OC(C)(C)C)o1	FAS-TE inh 51.7 | FAS-TE inh conf 54.7
CCc1ccc(OC(=O)CN2C(=O)c3ccccc3C2=O)cc1	none
Cc1[nH][nH]c(=O)c1C(c1ccc(-c2cccc(Cl)c2)o1)c1c(C)[nH][nH]c1=O	FAS-TE inh 54.2 (no result: GC-A act, GC-B act) | FAS-TE inh conf inactive
C/C(=N\Nc1ncc(Cl)cc1Cl)c1ccc(OC(F)F)cc1	FAS-TE inh 52 | FAS-TE inh conf 59
Cc1cccc(COCC(CC(C)C)N2CCN(C(=O)c3ccc(C(F)(F)F)cc3)CCC2=O)c1 (stereo not drawn)	none
